# Values joined by “and” are separate entries in the source; they are usually repeats but may differ in a detail not shown here. Equal values may be shown once. About 2,000 (36%) of roughly 5,500 compounds were called active. Not shown: some 18% with an inconclusive outcome. No stated cut-off is given here; in the data, active means normalized growth mostly below about 0.91 (no sharp cut-off); inconclusive means no clear call, values can overlap the other calls; inactive means mostly above about 0.92. The list shows a part of the results. A structure can be active in one record and inactive in another.
# Assay: chemical genetic growth profiling, strain panel (AID 1159580);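 further: tested at 20 µM; growth read once vehicle control cultures reached saturation at 30 °C; 1 = growth at the plate median or of vehicle wells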
# Conditions: growth OD
smiles,measurement,setting,value
CCn1cc(C(=O)O)c(=O)c2ccc(C)nc21,normalized growth,"S. cerevisiae deletion strains, locus YKL009W, strain mrt4, stronger effect = lower value",0.91 (inactive)
same,normalized growth,"S. cerevisiae deletion strains, locus YKL068W, stronger effect = lower value",0.942 (inactive)
same,normalized growth,"S. cerevisiae deletion strains, locus YKL085W, strain MDH1 (second series), stronger effect = lower value",0.938 (inactive)
same,normalized growth,"S. cerevisiae deletion strains, locus YKL085W, strain MDH1, stronger effect = lower value",0.938 (inactive)
same,normalized growth,"S. cerevisiae deletion strains, locus YKL160W, strain elf1, stronger effect = lower value",0.976 (inactive)
same,normalized growth,"S. cerevisiae deletion strains, locus YKL190W, strain CNB1, stronger effect = lower value",0.933 (inactive)
same,normalized growth,"S. cerevisiae deletion strains, locus YKR001C, strain vps1, stronger effect = lower value",0.812 (active)
same,normalized growth,"S. cerevisiae deletion strains, locus YKR026C, strain gcn3, stronger effect = lower value",0.965 (inactive)
same,normalized growth,"S. cerevisiae deletion strains, locus YKR091W, strain srl3, stronger effect = lower value",0.926 (active)
same,normalized growth,"S. cerevisiae deletion strains, locus YLL001W, strain dnm1, stronger effect = lower value",0.946 (inactive)
same,normalized growth,"S. cerevisiae deletion strains, locus YLL026W, stronger effect = lower value",0.94 (inactive)
same,normalized growth,"S. cerevisiae deletion strains, locus YLL041C, strain sdh2, stronger effect = lower value",0.931 (inactive)
same,normalized growth,"S. cerevisiae deletion strains, locus YLR027C, strain aat2, stronger effect = lower value",0.942 (inactive)
same,normalized growth,"S. cerevisiae deletion strains, locus YLR039C, strain RIC1, stronger effect = lower value",0.447 (active)
same,normalized growth,"S. cerevisiae deletion strains, locus YLR058C, strain SHM2, stronger effect = lower value",0.921 (inactive)
same,normalized growth,"S. cerevisiae deletion strains, locus YLR102C, strain apc9, stronger effect = lower value",0.933 (inactive)
same,normalized growth,"S. cerevisiae deletion strains, locus YLR113W, strain HOG1, stronger effect = lower value",0.94 (inactive)
same,normalized growth,"S. cerevisiae deletion strains, locus YLR221C, strain rsa3, stronger effect = lower value",0.943 (inactive)
same,normalized growth,"S. cerevisiae deletion strains, locus YLR258W, strain gsy2, stronger effect = lower value",0.939 (inactive)
same,normalized growth,"S. cerevisiae deletion strains, locus YLR262C, strain YPT6 (second series), stronger effect = lower value",0.297 (active)
same,normalized growth,"S. cerevisiae deletion strains, locus YLR262C, strain YPT6, stronger effect = lower value",0.406 (active)
same,normalized growth,"S. cerevisiae deletion strains, locus YLR268W, strain sec22, stronger effect = lower value",0.868 (active)
same,normalized growth,"S. cerevisiae deletion strains, locus YLR320W, strain mms22, stronger effect = lower value",0.976 (inactive)
same,normalized growth,"S. cerevisiae deletion strains, locus YLR330W, strain CHS5, stronger effect = lower value",0.949 (inactive)
same,normalized growth,"S. cerevisiae deletion strains, locus YLR342W, strain FKS1 (second series), stronger effect = lower value",0.958 (inactive)
same,normalized growth,"S. cerevisiae deletion strains, locus YLR342W, strain FKS1, stronger effect = lower value",0.912 (inactive)
same,normalized growth,"S. cerevisiae deletion strains, locus YLR357W, strain rsc2, stronger effect = lower value",1.09 (inactive)
same,normalized growth,"S. cerevisiae deletion strains, locus YLR370C, strain arc18, stronger effect = lower value",0.943 (inactive)
same,normalized growth,"S. cerevisiae deletion strains, locus YLR371W, strain rom2, stronger effect = lower value",0.941 (inactive)
same,normalized growth,"S. cerevisiae deletion strains, locus YLR384C, strain iki3, stronger effect = lower value",0.926 (inactive)
same,normalized growth,"S. cerevisiae deletion strains, locus YLR418C, strain cdc73, stronger effect = lower value",0.852 (inactive)
same,normalized growth,"S. cerevisiae deletion strains, locus YML016C, strain PPZ1, stronger effect = lower value",0.887 (active)
same,normalized growth,"S. cerevisiae deletion strains, locus YML032C, strain rad52, stronger effect = lower value",0.883 (active)
same,normalized growth,"S. cerevisiae deletion strains, locus YML120C, strain ndi1, stronger effect = lower value",0.954 (inactive)
same,normalized growth,"S. cerevisiae deletion strains, locus YML124C, strain tub3, stronger effect = lower value",0.916 (active)
same,normalized growth,"S. cerevisiae deletion strains, locus YMR058W, strain fet3, stronger effect = lower value",0.943 (inactive)
same,normalized growth,"S. cerevisiae deletion strains, locus YMR078C, strain ctf18, stronger effect = lower value",0.927 (inactive)
same,normalized growth,"S. cerevisiae deletion strains, locus YMR125W, strain sto1, stronger effect = lower value",1.02 (inactive)
same,normalized growth,"S. cerevisiae deletion strains, locus YMR129W, stronger effect = lower value",0.941 (inactive)
same,normalized growth,"S. cerevisiae deletion strains, locus YMR205C, strain PFK2, stronger effect = lower value",0.986 (inactive)
same,normalized growth,"S. cerevisiae deletion strains, locus YMR223W, strain ubp8, stronger effect = lower value",0.947 (inactive)
same,normalized growth,"S. cerevisiae deletion strains, locus YMR231W, strain pep5, stronger effect = lower value",0.891 (active)
same,normalized growth,"S. cerevisiae deletion strains, locus YMR263W, strain SAP30, stronger effect = lower value",0.97 (inactive)
same,normalized growth,"S. cerevisiae deletion strains, locus YMR307W, strain GAS1, stronger effect = lower value",0.756 (inactive)
same,normalized growth,"S. cerevisiae deletion strains, locus YNL067W, strain RPL9B, stronger effect = lower value",0.949 (inactive)
same,normalized growth,"S. cerevisiae deletion strains, locus YNL071W, strain lat1, stronger effect = lower value",0.925 (inactive)
same,normalized growth,"S. cerevisiae deletion strains, locus YNL128W, strain TEP1, stronger effect = lower value",0.941 (inactive)
same,normalized growth,"S. cerevisiae deletion strains, locus YNL153C, strain GIM3, stronger effect = lower value",0.971 (inactive) and 1.01 (inactive)
same,normalized growth,"S. cerevisiae deletion strains, locus YNL175C, strain NOP13, stronger effect = lower value",0.944 (inactive)
same,normalized growth,"S. cerevisiae deletion strains, locus YNL183C, strain NPR1, stronger effect = lower value",0.911 (inactive)
same,normalized growth,"S. cerevisiae deletion strains, locus YNL197C, strain WHI3, stronger effect = lower value",0.939 (inactive)
same,normalized growth,"S. cerevisiae deletion strains, locus YNL209W, strain ssb2, stronger effect = lower value",0.929 (inactive)
same,normalized growth,"S. cerevisiae deletion strains, locus YNL224C, strain SQS1, stronger effect = lower value",0.944 (inactive)
same,normalized growth,"S. cerevisiae deletion strains, locus YNL233W, strain BNI4, stronger effect = lower value",0.994 (inactive)
same,normalized growth,"S. cerevisiae deletion strains, locus YNL248C, strain rpa49, stronger effect = lower value",0.984 (inactive)
same,normalized growth,"S. cerevisiae deletion strains, locus YNL250W, strain rad50, stronger effect = lower value",0.939 (inactive)
same,normalized growth,"S. cerevisiae deletion strains, locus YNL271C, strain bni1, stronger effect = lower value",0.864 (active)
same,normalized growth,"S. cerevisiae deletion strains, locus YNL298W, strain CLA4, stronger effect = lower value",0.871 (active)
same,normalized growth,"S. cerevisiae deletion strains, locus YNL307C, strain MCK1, stronger effect = lower value",0.955 (inactive)
same,normalized growth,"S. cerevisiae deletion strains, locus YNL322C, strain KRE1 (second series), stronger effect = lower value",0.983 (inactive)
same,normalized growth,"S. cerevisiae deletion strains, locus YNL322C, strain KRE1, stronger effect = lower value",0.933 (inactive) and 0.965 (inactive)
same,normalized growth,"S. cerevisiae deletion strains, locus YNR049C, strain mso1, stronger effect = lower value",0.937 (inactive)
same,normalized growth,"S. cerevisiae deletion strains, locus YNR052C, strain pop2, stronger effect = lower value",0.803 (active)
same,normalized growth,"S. cerevisiae deletion strains, locus YOL006C, strain TOP1, stronger effect = lower value",1.04 (inactive)
same,normalized growth,"S. cerevisiae deletion strains, locus YOL012C, strain htz1",0.496 (inactive)
same,normalized growth,"S. cerevisiae deletion strains, locus YOL147C, strain pex11, stronger effect = lower value",0.926 (active)
same,normalized growth,"S. cerevisiae deletion strains, locus YOR001W, strain rrp6, stronger effect = lower value",0.828 (active)
same,normalized growth,"S. cerevisiae deletion strains, locus YOR061W, strain CKA2, stronger effect = lower value",0.898 (inactive)
same,normalized growth,"S. cerevisiae deletion strains, locus YOR069W, strain VPS5, stronger effect = lower value",0.918 (active)
same,normalized growth,"S. cerevisiae deletion strains, locus YOR070C, strain gyp1, stronger effect = lower value",0.935 (inactive)
same,normalized growth,"S. cerevisiae deletion strains, locus YOR080W, strain dia2, stronger effect = lower value",0.927 (inactive)
same,normalized growth,"S. cerevisiae deletion strains, locus YOR083W, strain WHI5 (second series), stronger effect = lower value",0.968 (inactive)
same,normalized growth,"S. cerevisiae deletion strains, locus YOR083W, strain WHI5, stronger effect = lower value",0.935 (inactive)
same,normalized growth,"S. cerevisiae deletion strains, locus YOR106W, strain vam3, stronger effect = lower value",0.964 (inactive)
same,normalized growth,"S. cerevisiae deletion strains, locus YOR136W, strain idh2, stronger effect = lower value",0.969 (inactive)
same,normalized growth,"S. cerevisiae deletion strains, locus YOR144C, strain elg1, stronger effect = lower value",0.914 (active)
same,normalized growth,"S. cerevisiae deletion strains, locus YOR184W, strain ser1, stronger effect = lower value",0.882 (inactive)
same,normalized growth,"S. cerevisiae deletion strains, locus YOR231W, strain MKK1, stronger effect = lower value",0.888 (inactive)
same,normalized growth,"S. cerevisiae deletion strains, locus YOR265W, strain rbl2, stronger effect = lower value",0.93 (inactive)
same,normalized growth,"S. cerevisiae deletion strains, locus YOR270C, strain vph1, stronger effect = lower value",1.08 (inactive)
same,normalized growth,"S. cerevisiae deletion strains, locus YOR290C, strain snf2, stronger effect = lower value",0.962 (inactive)
same,normalized growth,"S. cerevisiae deletion strains, locus YOR316C, strain cot1, stronger effect = lower value",0.926 (inactive)
same,normalized growth,"S. cerevisiae deletion strains, locus YPL051W, strain arl3, stronger effect = lower value",0.903 (active)
same,normalized growth,"S. cerevisiae deletion strains, locus YPL055C, strain LGE1, stronger effect = lower value",1.05 (inactive) and 1.03 (inactive)
same,normalized growth,"S. cerevisiae deletion strains, locus YPL078C, strain atp4, stronger effect = lower value",0.927 (inactive)
same,normalized growth,"S. cerevisiae deletion strains, locus YPL106C, strain sse1, stronger effect = lower value",1.06 (inactive)
same,normalized growth,"S. cerevisiae deletion strains, locus YPL240C, strain hsp82, stronger effect = lower value",0.931 (inactive)
same,normalized growth,"S. cerevisiae deletion strains, locus YPL241C, strain CIN2, stronger effect = lower value",0.945 (inactive) and 0.927 (active)
same,normalized growth,"S. cerevisiae deletion strains, locus YPL256C, strain CLN2, stronger effect = lower value",0.993 (inactive)
same,normalized growth,"S. cerevisiae deletion strains, locus YPR119W, strain clb2, stronger effect = lower value",0.918 (active)
same,normalized growth,"S. cerevisiae deletion strains, locus YPR141C, strain kar3, stronger effect = lower value",0.954 (inactive)
same,normalized growth,"S. cerevisiae deletion strains, locus YPR163C, strain tif3, stronger effect = lower value",0.882 (active)
same,normalized growth,"S. cerevisiae deletion strains, locus YPR167C, strain met16, stronger effect = lower value",0.929 (inactive)
same,normalized growth,"S. cerevisiae deletion strains, strain wtn01, stronger effect = lower value",0.915 (inactive)
same,normalized growth,"S. cerevisiae strains, strain wild type, stronger effect = lower value",0.932 (inactive)

# — PubChem BioAssay AID1159580 (chemical genetic matrix, 2015)
